# Screens deposited in PubChem BioAssay by National Center for Advancing Translational Sciences (NCATS).
# Sfp inh – qHTS Assay for Inhibitors of Bacillus subtilis Sfp phosphopantetheinyl transferase (PPTase); 310,000 compounds, 3.5% hits; AID 1490, 2009; Biochemical Sfp PPTase activity, qHTS; 4'-phosphopantetheinyl transferase ffp (Bacillus subtilis), Q9F4F7; Potency, µM, for inactives: largest response in the series, negative = inhibition, usual class: inhibitors;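 also: the enzyme is Sfp with the accession as filed and its product quenches rhodamine fluorescence; 0% = enzyme reaction without inhibitor and -100% = no enzyme wells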
#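 Reaction rates are the 30-min fluorescence difference (ex 525, em 598 nm) in wells containing 15 nM Sfp, 5 uM rhodamine-CoA and 12.5 uM BHQ-2-YbbR at pH 7.6 with 10 mM MgCl2.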
# ALDH1A1 inh – qHTS Assay for Inhibitors of Aldehyde Dehydrogenase 1 (ALDH1A1) | Aldehyde dehydrogenase 1A1 (Homo sapiens), P00352 | Purified ALDH1A1, NADH fluorescence, propionaldehyde substrate | Potency, µM (series often up to 75.3 µM), without a hit: top-dose activity, negative = inhibition, usual class: inhibitors | 220,000 compounds, 7.3% hits | AID 1030, 2008; active = well fitted inhibition curve with a large enough effect, not every such curve was filed as active; inconclusive = small, poorly fitted or top-dose-only effect, or another doubt; inactive = no such curve, though single readings can be large or run the other way;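 also: plate controls were no enzyme wells and a reference inhibitor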
# Target sequence (P00352 whole entry, looked up): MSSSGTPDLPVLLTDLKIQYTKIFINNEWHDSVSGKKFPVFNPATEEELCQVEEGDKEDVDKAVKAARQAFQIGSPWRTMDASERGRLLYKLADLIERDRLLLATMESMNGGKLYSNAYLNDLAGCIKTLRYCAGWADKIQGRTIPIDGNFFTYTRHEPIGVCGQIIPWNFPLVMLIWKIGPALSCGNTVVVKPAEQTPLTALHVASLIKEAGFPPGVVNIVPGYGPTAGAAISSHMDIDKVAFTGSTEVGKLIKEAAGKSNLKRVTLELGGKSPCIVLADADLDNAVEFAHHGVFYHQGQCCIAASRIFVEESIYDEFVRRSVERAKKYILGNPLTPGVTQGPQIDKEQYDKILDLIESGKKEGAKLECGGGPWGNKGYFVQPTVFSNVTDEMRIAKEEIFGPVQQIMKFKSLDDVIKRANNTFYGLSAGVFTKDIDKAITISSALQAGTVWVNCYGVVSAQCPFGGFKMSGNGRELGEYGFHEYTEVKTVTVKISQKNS
# Gal4-VP16 FLuc – VP16 counterscreen qHTS for inhibitors of ROR gamma transcriptional activity; Drosophila S2 Gal4-VP16 UAS-luciferase, luminescence, 20 h; Potency, µM (highest dose often 53.6 µM), inactives show top-dose activity, negative = inhibition, hits mostly inhibitors; 310,000 compounds, 3.5% hits; AID 2546, 2010;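 also: Gal4-VP16 expression switched on by copper sulfate through the metallothionein promoter; nearly all actives have a fitted effect of over 50% in size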
# RORgamma inh – qHTS for inhibitors of ROR gamma transcriptional activity. Drosophila S2 Gal4-RORgamma UAS-luciferase reporter, 20 h. Potency, µM (series often up to 53.6 µM), without a hit: at the highest dose activity change, negative = inhibition, most hits filed as inhibitors. 310,000 compounds, 5.4% hits. AID 2551, 2010; also: nearly all actives have a fitted effect of over 60% in size
#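 Stable Schneider cell line, Gal4 DNA-binding domain fused to ROR gamma, UAS-luciferase. Cmpd 1 hr RT → CuSO4 700 uM final → 20 hr RT → luciferase reagent 10 min → luminescence.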
# PLK1 PBD inh – qHTS for Inhibitors of PLK1-PDB (polo-like kinase 1 - polo-box domain): Primary Screen; Plk1 PBD binding of FITC phosphopeptide, fluorescence polarization; Potency, µM, for inactives: max response, negative = inhibition, usual class: inhibitors; 360,000 compounds, 2.8% hits; also: series mostly up to about 57 µM; nearly all actives have a fitted effect of over 65% in size
# * = called active by the depositor; u = inconclusive; x = no result shown; [ ] = another dose, or the depositor's remark. Sampled rows, rich in hits. Any-hit rate of the full collection: about 12%. Unless noted, calls follow the shape of the dose curve; as a rule, active = well fitted curve in the direction sought with a large enough effect; inconclusive = small, poorly fitted or top-dose-only effect, or another doubt; inactive = no such curve, though single readings can be large; an effect the other way counts as inactive or inconclusive. Unless noted, % is scaled to controls: 0 for no effect and ±100 for the full control effect; potency is read from the fitted curve at half-maximal effect.
SMILES,Sfp inh,ALDH1A1 inh,Gal4-VP16 FLuc,RORgamma inh,PLK1 PBD inh
O=C(CCC1CCCCC1)Nc1c2c(nn1-c1ccc(F)cc1)CS(=O)(=O)C2,9%,10µM*,-6%,10%,-3%
CCCCCCCCCCn1ccc(=N)cc1,-10%,x,u,7.9µM*,-5%
O=C(CSC(=S)N1CCCC1)c1ccccc1,-2%,x,u,10µM*,-7%
CC(=O)Oc1ccc(-c2csc(Nc3cccc(C)n3)n2)cc1,4%,x,10µM*,3.2µM*,-11%
Cn1cccc1C(=O)N1CCC2(CC1)CCN(c1ccncc1)CC2,22%,7%,-5%,-11%,x
CCOc1[nH]c(/N=C/c2ccco2)c(C#N)c1C#N,45µM*,20µM*,-3%,-2%,24µM*
Cc1ccc(Nc2nnc(SCC(=O)NCCN3C(=O)CSC3=O)s2)cc1C,0%,18µM*,u,u,0%
CCOC(=O)N(C)c1c(CC)nc2c(OCc3ccccc3)cccn12,x,x,x,x,-1%
Cc1ccc(SCc2nc3ccccc3n2CC(=O)Nc2ccc(Cl)cc2)cc1,u,7%,u,-9%,-4%
COc1ccccc1/C=C1\CCCC2=C1Nc1nnnn1C2c1ccccc1OC (configuration not stated),50µM*,25µM*,14µM*,u,u
CCCCOc1ccc(OCCCN2CCOCC2)cc1,-5%,2%,-8%,u,-10%
O=C(NC1CCCCCCC1)c1cc(COc2ccc3ncccc3c2)on1,-13%,u,4µM*,u,-3%
Cc1ccc(NC(=S)NCC(C)C)cc1,-10%,13%,11µM*,10µM*,-9%
CCOC(=O)c1c(NC(=O)CN2CCCCC2)sc(CN(C)C)c1-c1ccccc1,-13%,-15%,0%,-9%,-13%
CCOC(=O)c1sc(N(Cc2ccccc2)C(=O)COC(=O)c2ccccc2O)nc1C,-17%,-7%,0%,3%,1%
O=S(=O)(c1ccccc1)N1CCN(C2CCCCCCC2)CC1,-4%,u,-3%,13µM*,-1%
O=C(Nc1nccs1)c1cnc2sccn2c1=O,x,x,x,x,-29%
O=C(NN=C1CCCC1)c1ccc(O)cc1O,-17%,x,11µM*,7.9µM*,4%
Cc1cc(-n2c(C)cc(C(=O)CSc3nnnn3-c3ccccc3)c2C)no1,-2%,7.1µM*,21%,u,2%
COc1ccc(CCNC(=O)c2cc3ccccn3n2)c(OC)c1OC,24%,22µM*,15%,11%,-1%
COc1cnc(-c2ccccn2)nc1Oc1c(C)cccc1C,15%,0%,20µM*,7.1µM*,1%
Cc1ccccc1C(NC(=O)C1CCN(Cc2ccc(Oc3ccccc3)cc2)CC1)c1ccsc1 (configuration not stated),x,x,x,x,-4%
CCCCn1nc(C(=O)N2CCN(S(=O)(=O)c3ccccc3)CC2)c2ccccc2c1=O,x,x,x,x,1%
Cn1c(=O)n(C)c2cc(NS(=O)(=O)c3ccc4c(c3)CCCC4)ccc21,2%,1µM*,u,u,-11%
Cc1ccc(S(=O)(=O)N2C3CC(c4ccccc4)N(S(=O)(=O)c4ccccc4Cl)CC3C(=O)C[C@H]2c2ccccc2)cc1 (some centres not stated),x,x,x,x,-7%
SMILES,Sfp inh,ALDH1A1 inh,Gal4-VP16 FLuc,RORgamma inh,PLK1 PBD inh
Clc1ccc(C2=CSC3=NCCN23)c(Cl)c1,x,x,x,x,-11%
CCCc1cc(-c2nc(-c3ccc(Cl)cc3)cs2)ccn1,40µM*,-13%,-7%,-40%,-7%
CCCCC(CC)COCC1CO1 (configuration not stated),x,13µM*,-16%,-1%,x
Cc1ccc(S(=O)(=O)/N=C/c2c(O)ccc3ccccc23)cc1,1%,x,u,18µM*,30µM*
CCc1ccc(-c2cc(C(=O)Nn3cnnc3)c3ccccc3n2)cc1,10%,u,0.63µM*,0.89µM*,-13%
Cc1ccc(-n2c(C)cc(C(=O)COc3c(CO)cc(F)cc3CO)c2C)cc1C,-13%,1%,u,u,-7%
COc1ccc(C(CC(=O)O)NS(=O)(=O)c2ccc3c(c2)N(C(C)=O)CC(C)O3)cc1 (configuration not stated),6%,x,-10%,-1%,27µM*
CCN1C(=O)CC(NNC(=O)c2ccc(Cl)cc2)C1=O (configuration not stated),15%,4%,-1%,-8%,-2%
COc1ccc(-c2cc3c(o2)CCCC3OCCN2CCOCC2)cc1 (configuration not stated),x,x,x,x,-5%
C/C(=N\NC(=O)CCCC(=O)O)c1c(-c2ccccc2)c2cc(Cl)ccc2[nH]c1=O,14%,x,-23%,-8%,-7%
Nc1cc(S(=O)(=O)O)ccc1O,x,u,9%,-3%,x
C=CCOC(=O)/C=C/C(=O)NC(N)=O,20µM*,x,u,20µM*,u
O=C(CSc1ccccc1)Nc1nc2ccccc2[nH]1,17%,1%,u,13µM*,-3%
N#CCCSc1nc(N2CCOCC2)c2c(c1C#N)CCCC2,3%,13µM*,15%,-20%,-2%
O=C(CCN1C(=O)/C(=C/c2cccs2)SC1=S)Nc1ccc(C(=O)O)c(O)c1,-16%,x,9%,-11%,27µM*
Cc1ccc(C(=O)NNC(=S)Nc2cccc3ccccc23)s1,-2%,1%,-14%,0.79µM*,u
COc1ccc(-c2n[nH]c(=S)n2Cc2ccco2)cc1,-1%,u,u,16µM*,-23%
CC(=O)Nc1ccc2nc(NC(=O)COc3cccc(C)c3)sc2c1,2%,u,-4%[10 µM],-4%,-10%
COc1cc(/C=C2/C(=O)NN(c3cccc(C)c3)C2=O)cc([N+](=O)[O-])c1O,12%,u,-15%,2%,u
COC(=O)NC(c1ccco1)[C@]1(C(C)=O)CCCC1=O (some centres not stated),6%,13%[13.5 µM],-4%[10 µM],18%[10 µM],x
O=C(/C=C/[C@H]1O[C@@H](n2cnc3c(NC(=O)c4ccccc4)ncnc32)[C@H](O)[C@@H]1O)NCCc1ccc(F)cc1,x,x,x,x,0%
O=C(Cc1cccs1)NNC(=S)NC(=O)c1ccccc1,-26%,u,10µM*,7.9µM*,-6%
COc1cc(OC)cc(C2=Cc3ccccc3C(CC(C)=O)N2c2ccc(C#CCCO)cc2)c1 (configuration not stated),x,x,x,x,0%
Cc1cc(=O)oc2cc(OC(=O)c3ccco3)ccc12,10%,-1%,0%,-4%,-4%
Cc1ccc(S(=O)(=O)CCc2nc3ccccc3s2)cc1,u,-1%,1%,31%,24µM*
